Experimental data from PubChem BioAssay (NCATS).
“And” between values parts separate entries of the source, which are not always exact repeats. Identical values can stand only once. Records with an inconclusive call do not appear. The source made the active and inactive calls. Unless noted, calls follow the shape of the dose curve; as a rule, active = well fitted curve in the direction sought with a large enough effect; inconclusive = small, poorly fitted or top-dose-only effect, or another doubt; inactive = no such curve, though single readings can be large; an effect the other way counts as inactive or inconclusive.

Tests used:
[1] = target: Retinoic acid receptor RXR-alpha (Homo sapiens) (UniProt P19793); test: qHTS assay for small molecule antagonists of retinoid X receptor alpha signaling (AID 588546; active = well fitted inhibition curve with a large enough effect in the signal ratio, with a control signal flat, not every such curve was filed as active; the % refers to the signal ratio;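 also: cells stimulated with 9-cis-retinoic acid as agonist; % is scaled to controls: 0 for no effect and ±100 for the full control effect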); conditions: HEK293T RXRa-UAS-bla, beta-lactamase ratio, antagonist mode
Sequence of Retinoic acid receptor RXR-alpha (Homo sapiens) (P19793 whole entry, looked up): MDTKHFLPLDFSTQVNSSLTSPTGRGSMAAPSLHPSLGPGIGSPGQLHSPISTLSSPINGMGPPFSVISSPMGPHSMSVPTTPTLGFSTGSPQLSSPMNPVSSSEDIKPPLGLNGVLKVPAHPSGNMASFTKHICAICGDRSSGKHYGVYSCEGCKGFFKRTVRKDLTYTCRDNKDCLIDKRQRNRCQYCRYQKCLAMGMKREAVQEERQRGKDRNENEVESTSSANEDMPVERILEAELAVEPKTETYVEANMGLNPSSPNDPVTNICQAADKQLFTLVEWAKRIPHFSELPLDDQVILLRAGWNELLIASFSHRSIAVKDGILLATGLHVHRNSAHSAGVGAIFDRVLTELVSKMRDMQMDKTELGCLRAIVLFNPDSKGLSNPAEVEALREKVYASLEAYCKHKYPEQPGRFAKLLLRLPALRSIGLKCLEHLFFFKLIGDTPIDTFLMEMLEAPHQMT
Method in brief: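 Beta-lactamase reporter inhibition, read as CCF4 fluorescence ratio (ex 405, em 460/530 nm) after 2 h at RT. HEK293T UAS-bla cells, 2500/well, were stimulated with 9-cis-RA at 500 or 100 nM final alongside test compound for 18 h at 37 C.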

[2] = target: Thyroid hormone receptor beta (Homo sapiens) (UniProt P10828); test: qHTS assay for small molecule antagonists of thyroid hormone receptor beta signaling (AID 588547; active = well fitted inhibition curve with a large enough effect in the signal ratio, with a control signal flat, not every such curve was filed as active; the % refers to the signal ratio;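 also: cells stimulated with 0.4 nM T3 agonist during compound exposure; series mostly up to about 77 µM; % is scaled to controls: 0 for no effect and ±100 for the full control effect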); conditions: TR-UAS-bla HEK293, beta-lactamase ratio, antagonist mode, 18 h
Sequence of Thyroid hormone receptor beta (Homo sapiens) (P10828 whole entry, looked up): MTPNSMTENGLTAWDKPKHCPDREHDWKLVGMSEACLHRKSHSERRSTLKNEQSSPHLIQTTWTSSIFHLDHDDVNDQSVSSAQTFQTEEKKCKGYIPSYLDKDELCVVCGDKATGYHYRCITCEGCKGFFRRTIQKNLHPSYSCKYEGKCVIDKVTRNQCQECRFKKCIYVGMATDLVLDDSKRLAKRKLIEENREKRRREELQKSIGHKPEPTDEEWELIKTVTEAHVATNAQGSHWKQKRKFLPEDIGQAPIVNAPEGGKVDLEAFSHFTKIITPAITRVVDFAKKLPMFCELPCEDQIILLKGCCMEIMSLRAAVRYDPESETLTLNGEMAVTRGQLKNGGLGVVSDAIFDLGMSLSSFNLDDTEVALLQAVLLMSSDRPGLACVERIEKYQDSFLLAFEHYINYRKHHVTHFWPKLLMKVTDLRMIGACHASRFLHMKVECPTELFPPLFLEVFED
Method in brief: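 TR-UAS-bla GripTite HEK293 cells in 2% charcoal/dextran FBS medium; compounds 0.59 nM to 92 uM with T3 at 0.4nM final, 18 h at 37 C. Beta-lactamase read by CCF4 fluorescence (460/530 nm); Hill fits gave IC50 and efficacy.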

[3] = target: Voltage-gated inwardly rectifying potassium channel KCNH2 (Homo sapiens) (UniProt Q12809); test: qHTS Assay for Small Molecule Inhibitors of the Human hERG Channel Activity (AID 588834);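 also: top concentration of the series differs between compounds; % is scaled to controls: 0 for no effect and ±100 for the full control effect; lower thallium flux fluorescence means stronger hERG block; nearly all actives have a fitted effect of over 50% in size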
Method in brief: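 Thallium serves as surrogate for K+ influx through BacMam-delivered hERG in U2OS cells. Compounds are added for about 10 minutes after dye loading; stimulation buffer then starts flux, monitored kinetically on FDSS.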

[4] = qHTS assay for small molecule agonists of the antioxidant response element (ARE) signaling pathway (AID 651741; active = well fitted activation curve with a large enough effect in the signal ratio; the % refers to the signal ratio; also: % of control where 0% means no effect)
Method in brief: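 Stably integrated ARE-beta-lactamase reporter HepG2 cells; 16 h compound incubation, 37 C; LiveBLAzer FRET substrate 2 h at room temperature; fluorescence intensity.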

[5] = qHTS assay for small molecule activators of the p53 signaling pathway (AID 651743; active = well fitted activation curve with a large enough effect in the signal ratio, not every such curve was filed as active; the % refers to the signal ratio; also: series mostly up to about 92 µM; % of control where 0% means no effect); conditions: HCT-116 p53RE-bla, beta-lactamase FRET ratio, 16 h; activation: stronger effect = higher value
Method in brief: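 Following 16 hours of compound exposure at 37 C, HCT-116 cells bearing the p53RE-bla reporter were loaded with LiveBLAzer B/G FRET substrate for 2 hours at room temperature and fluorescence intensity was recorded.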

[6] = qHTS assay for small molecule activators of the nuclear factor-kappa B (NF-kB) signaling pathway (AID 651749; active = well fitted activation curve with a large enough effect in the signal ratio; the % refers to the signal ratio; also: series mostly up to about 77 µM; % of control where 0% means no effect); conditions: NF-kB-bla ME-180 cells, beta-lactamase FRET ratio, 16 h; activation: stronger effect = higher value
Method in brief: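 In this qHTS format, compounds acting as activators increase NF-kB-driven beta-lactamase in ME-180 cells, measured as disrupted FRET after 16 hr exposure at 37C and 5% CO2.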

[7] = qHTS assay for small molecule disruptors of the mitochondrial membrane potential - 5 hr assay (AID 651755; calls by dose curve; also: % is scaled to controls: 0 for no effect and ±100 for the full control effect; nearly all actives have a fitted effect of over 40% in size)
Method in brief: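 Read-out: ratiometric Mito-MPS fluorescence, green monomer (ex 490/em 535) vs red mitochondrial aggregate (ex 540/em 590). HepG2 cells treated 5 hr at 37C before 30 min dye loading.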

[8] = target: Tumor necrosis factor (Homo sapiens) (UniProt P01375); test: qHTS assay to identify small molecules that stimulate Tumor Necrosis Factor-alpha (TNF-alpha) secretion (AID 651757; active = well fitted curve in the direction sought with a large enough effect in the signal ratio; the % refers to the signal ratio; also: 0% is about no effect)
Sequence of Tumor necrosis factor (Homo sapiens) (P01375 whole entry, looked up): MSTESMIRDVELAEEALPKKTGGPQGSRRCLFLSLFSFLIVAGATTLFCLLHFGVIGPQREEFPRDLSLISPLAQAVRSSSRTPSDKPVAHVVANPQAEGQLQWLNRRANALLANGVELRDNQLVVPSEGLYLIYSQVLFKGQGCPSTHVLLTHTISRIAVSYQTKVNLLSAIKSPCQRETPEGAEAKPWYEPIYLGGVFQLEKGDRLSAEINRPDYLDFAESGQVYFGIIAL
Method in brief: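 Human monocytic THP-1 cells are plated, treated with compound and held at 37 C for 17 hrs. Labeled anti-TNF-alpha antibody mixture is then added; after 3 hr at room temperature, TR-FRET signal reports secreted TNF-alpha.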

[9] = qHTS assay to identify small molecules that stimulate interleukin-8 (IL-8) secretion (AID 651758; active = well fitted activation curve with a large enough effect in the signal ratio; the % refers to the signal ratio; also: 0% is about no effect)
Method in brief: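 Compounds are added to THP-1 cells (2000 per well) and left 16 hrs at 37 C. A labeled anti-IL-8 antibody pair is then added, and IL-8 secretion is measured by time-resolved FRET after 1-3 hrs at room temperature.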

[10] = qHTS assay for environmental chemicals that activate the Aryl hydrocarbon Receptor (AhR) signaling pathway (AID 651777); conditions: 1A2-DRE human hepatoma cells, luciferase, 24 h; activation: stronger effect = higher value; also: % of control where 0% means no effect; nearly all actives have a fitted effect of over 15% in size
Method in brief: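 1A2-DRE human hepatoma reporter line; 1,200 cells/well; cmpd or DMSO 24 h, 37 C/5% CO2; One-Glo 30 min RT; luciferase lum.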

[11] = target: Peroxisome proliferator-activated receptor alpha (Homo sapiens) (UniProt Q07869); test: qHTS assay for small molecule agonists of the peroxisome proliferator-activated receptor alpha (PPARalpha) signaling pathway (AID 651778); conditions: PathHunter PPARalpha complementation, chemiluminescence, 6 h; stronger effect = higher value; also: % of control where 0% means no effect
Sequence of Peroxisome proliferator-activated receptor alpha (Homo sapiens) (Q07869 whole entry, looked up, the tested form may be a part): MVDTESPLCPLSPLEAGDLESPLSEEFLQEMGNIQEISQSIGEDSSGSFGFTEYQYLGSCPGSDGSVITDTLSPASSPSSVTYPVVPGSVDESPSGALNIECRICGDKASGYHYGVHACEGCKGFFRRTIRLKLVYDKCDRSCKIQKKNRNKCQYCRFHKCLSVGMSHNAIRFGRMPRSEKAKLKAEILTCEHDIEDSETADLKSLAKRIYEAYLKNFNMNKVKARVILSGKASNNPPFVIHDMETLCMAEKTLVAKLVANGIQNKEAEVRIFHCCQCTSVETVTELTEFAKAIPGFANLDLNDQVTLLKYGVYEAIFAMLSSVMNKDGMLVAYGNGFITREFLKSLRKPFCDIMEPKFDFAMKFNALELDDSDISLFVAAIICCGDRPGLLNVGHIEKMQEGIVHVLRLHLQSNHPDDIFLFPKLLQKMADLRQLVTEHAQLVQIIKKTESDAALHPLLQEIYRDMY
Method in brief: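 Enzyme-fragment complementation assay in which ligand-bound PPARalpha translocates and forms an active enzyme that generates chemiluminescence. Cells were plated overnight, exposed to compound for 6 hr at 37 C, and then given detection reagent for 60 min at room temperature.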

[12] = target: Nuclear receptor ROR-gamma (Homo sapiens) (UniProt P51449); test: qHTS assay for small molecule antagonists of the retinoid-related orphan receptor gamma (ROR-gamma) signaling pathway (AID 651802);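 also: CHO cells with doxycycline-induced ROR-gamma expression; series mostly up to about 92 µM; % is scaled to controls: 0 for no effect and ±100 for the full control effect; nearly all actives have a fitted effect of over 60% in size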
Sequence of Nuclear receptor ROR-gamma (Homo sapiens) (P51449 whole entry, looked up): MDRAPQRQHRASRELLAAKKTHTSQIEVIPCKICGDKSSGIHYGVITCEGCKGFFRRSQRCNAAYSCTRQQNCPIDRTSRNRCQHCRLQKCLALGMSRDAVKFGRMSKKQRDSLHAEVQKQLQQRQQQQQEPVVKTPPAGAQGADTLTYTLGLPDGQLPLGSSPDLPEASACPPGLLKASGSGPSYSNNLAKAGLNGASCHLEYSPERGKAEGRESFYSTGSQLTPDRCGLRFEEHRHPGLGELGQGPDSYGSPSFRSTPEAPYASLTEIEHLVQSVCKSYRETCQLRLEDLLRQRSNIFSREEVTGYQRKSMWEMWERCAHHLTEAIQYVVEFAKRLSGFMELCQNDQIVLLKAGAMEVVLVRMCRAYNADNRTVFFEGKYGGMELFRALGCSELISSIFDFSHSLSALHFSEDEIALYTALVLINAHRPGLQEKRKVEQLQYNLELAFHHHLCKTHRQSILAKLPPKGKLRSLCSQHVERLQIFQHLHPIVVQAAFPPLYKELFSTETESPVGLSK
Method in brief: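 Steps: cells dispensed; compound or DMSO transferred by pin tool; doxycycline added to induce the ROR response element-driven luciferase; plates held 16hr at 37C; ONE-Glo added and luminescence measured.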

[13] = qHTS assay for small molecule agonists of the antioxidant response element (ARE) signaling pathway measured by Nrf2-dependant transcriptional activity (AID 720636; active = well fitted curve in the direction sought with a large enough effect in the repeat runs; an effect the other way counts as inactive or inconclusive;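 also: HepG2 cells with an ARE-driven luciferase reporter; % of control where 0% means no effect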)
Method in brief: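 Cells: ARE-luc HepG2 with Nrf2-responsive luciferase. Medium contained 1% dialyzed FBS. Compound exposure lasted 16 hr at 37 C and 5% CO2, followed by ONE-Glo luciferase detection.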

[14] = qHTS assay for small molecule antagonists of the retinoid-related orphan receptor gamma (ROR-gamma) signaling pathway - cell viability counter screen (AID 720652; active = well fitted curve in the direction sought with a large enough effect in the repeat runs; an effect the other way counts as inactive or inconclusive;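 also: CHO reporter cells with doxycycline-induced ROR-gamma expression; series mostly up to about 92 µM; compound exposure lasted 16 hr before ATP read; % is scaled to controls: 0 for no effect and ±100 for the full control effect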)
Method in brief: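 Steps: seed CHO cells bearing TET-inducible ROR and ROR response element-luciferase; rest 5 hr at 37 C; add compound, then doxycycline; incubate 16 hr; add CellTiter-Glo and read luminescence as ATP-based viability.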

[15] = qHTS assay for small molecule agonists of the antioxidant response element (ARE) signaling pathway measured by Nrf2-dependant transcriptional activity - cell viability counter screen (AID 720653; active = well fitted curve in the direction sought with a large enough effect in the repeat runs; an effect the other way counts as inactive or inconclusive; also: % is scaled to controls: 0 for no effect and ±100 for the full control effect); conditions: ARE-bla HepG2 viability, CellTiter-Glo ATP luminescence, 16 h; stronger effect = lower value
Method in brief: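 ARE-bla HepG2 cells treated with compounds for 16 h at 37C; this counter screen measures viability as intracellular ATP by CellTiter-Glo luminescence after 30 min at room temperature.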

[16] = qHTS assay for cell viability of the p53RE-bla HCT-116 cell line (AID 743292); also: % is scaled to controls: 0 for no effect and ±100 for the full control effect; nearly all actives have a fitted effect of over 55% in size
Method in brief: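 HCT-116 p53RE-bla cells seeded 4,000/well; 5 h at 37 C; compound (DMSO) added; 16 h at 37 C; CellTiter-Glo added, 30 min RT; luminescence read.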

[17] = target: Rap guanine nucleotide exchange factor 3 (Homo sapiens) (UniProt O95398); test: Confirmatory qHTS for antagonist of cAMP-regulated guanine nucleotide exchange factor 3 (EPAC1) (AID 1645880);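 also: plate controls were DMSO only for no effect and full effect of the ATA control for full effect; nearly all actives have a fitted effect of over 55% in size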
Sequence of Rap guanine nucleotide exchange factor 3 (Homo sapiens) (O95398 whole entry, looked up): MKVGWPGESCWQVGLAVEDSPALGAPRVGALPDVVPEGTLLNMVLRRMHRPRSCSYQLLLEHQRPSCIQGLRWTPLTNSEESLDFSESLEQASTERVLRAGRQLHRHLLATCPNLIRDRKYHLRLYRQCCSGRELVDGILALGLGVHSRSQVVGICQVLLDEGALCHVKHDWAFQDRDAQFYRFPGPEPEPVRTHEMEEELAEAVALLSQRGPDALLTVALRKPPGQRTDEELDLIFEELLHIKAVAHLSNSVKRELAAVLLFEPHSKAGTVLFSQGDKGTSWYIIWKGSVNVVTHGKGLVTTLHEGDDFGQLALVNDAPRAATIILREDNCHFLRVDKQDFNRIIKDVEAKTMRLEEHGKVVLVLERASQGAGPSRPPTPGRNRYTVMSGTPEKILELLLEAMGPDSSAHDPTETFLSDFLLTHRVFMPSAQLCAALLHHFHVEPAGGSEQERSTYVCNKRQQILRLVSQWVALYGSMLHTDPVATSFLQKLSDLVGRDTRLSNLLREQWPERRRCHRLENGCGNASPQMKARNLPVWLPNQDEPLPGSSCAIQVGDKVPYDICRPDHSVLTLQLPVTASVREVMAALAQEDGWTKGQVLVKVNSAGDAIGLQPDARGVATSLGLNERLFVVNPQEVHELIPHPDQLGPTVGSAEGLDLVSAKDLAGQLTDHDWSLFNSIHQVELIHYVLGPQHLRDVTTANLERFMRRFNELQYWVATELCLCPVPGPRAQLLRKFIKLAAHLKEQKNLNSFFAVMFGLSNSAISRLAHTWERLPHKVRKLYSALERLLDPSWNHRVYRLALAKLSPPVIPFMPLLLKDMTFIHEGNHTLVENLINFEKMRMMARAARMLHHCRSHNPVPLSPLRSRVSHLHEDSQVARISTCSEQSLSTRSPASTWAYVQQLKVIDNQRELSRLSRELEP
Method in brief: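 Released BODIPY-GDP fluoresces less than Rap1-bound BODIPY-GDP; the signal is followed at 480/540 nm at 5-min intervals over 30 min, after 5 min at room temperature. Reactions contain 100 nM EPAC1, 250 nM RAP1B-BODIPY-GDP and 50 uM GDP; results are normalized to ATA and DMSO.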

[18] = target: Rap guanine nucleotide exchange factor 3 (Homo sapiens) (UniProt O95398); test: Confirmatory qHTS for agonist of cAMP-regulated guanine nucleotide exchange factor 3 (EPAC1) (AID 1645881);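 also: EPAC1 catalysed release of BODIPY-GDP from Rap1B seen as fluorescence loss; 100% = effect of cAMP agonist control; nearly all actives have a fitted effect of over 75% in size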
[19] = target: Rap guanine nucleotide exchange factor 4 (Homo sapiens) (UniProt Q8WZA2); test: Confirmatory qHTS for agonist of cAMP-regulated guanine nucleotide exchange factor 4 (EPAC2) (AID 1645884);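 also: nucleotide exchange releases bodipy-GDP from Rap1 and this lowers its fluorescence; % is scaled to controls: 0 for no effect and ±100 for the full control effect; nearly all actives have a fitted effect of over 65% in size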
Sequence of Rap guanine nucleotide exchange factor 4 (Homo sapiens) (Q8WZA2 whole entry, looked up): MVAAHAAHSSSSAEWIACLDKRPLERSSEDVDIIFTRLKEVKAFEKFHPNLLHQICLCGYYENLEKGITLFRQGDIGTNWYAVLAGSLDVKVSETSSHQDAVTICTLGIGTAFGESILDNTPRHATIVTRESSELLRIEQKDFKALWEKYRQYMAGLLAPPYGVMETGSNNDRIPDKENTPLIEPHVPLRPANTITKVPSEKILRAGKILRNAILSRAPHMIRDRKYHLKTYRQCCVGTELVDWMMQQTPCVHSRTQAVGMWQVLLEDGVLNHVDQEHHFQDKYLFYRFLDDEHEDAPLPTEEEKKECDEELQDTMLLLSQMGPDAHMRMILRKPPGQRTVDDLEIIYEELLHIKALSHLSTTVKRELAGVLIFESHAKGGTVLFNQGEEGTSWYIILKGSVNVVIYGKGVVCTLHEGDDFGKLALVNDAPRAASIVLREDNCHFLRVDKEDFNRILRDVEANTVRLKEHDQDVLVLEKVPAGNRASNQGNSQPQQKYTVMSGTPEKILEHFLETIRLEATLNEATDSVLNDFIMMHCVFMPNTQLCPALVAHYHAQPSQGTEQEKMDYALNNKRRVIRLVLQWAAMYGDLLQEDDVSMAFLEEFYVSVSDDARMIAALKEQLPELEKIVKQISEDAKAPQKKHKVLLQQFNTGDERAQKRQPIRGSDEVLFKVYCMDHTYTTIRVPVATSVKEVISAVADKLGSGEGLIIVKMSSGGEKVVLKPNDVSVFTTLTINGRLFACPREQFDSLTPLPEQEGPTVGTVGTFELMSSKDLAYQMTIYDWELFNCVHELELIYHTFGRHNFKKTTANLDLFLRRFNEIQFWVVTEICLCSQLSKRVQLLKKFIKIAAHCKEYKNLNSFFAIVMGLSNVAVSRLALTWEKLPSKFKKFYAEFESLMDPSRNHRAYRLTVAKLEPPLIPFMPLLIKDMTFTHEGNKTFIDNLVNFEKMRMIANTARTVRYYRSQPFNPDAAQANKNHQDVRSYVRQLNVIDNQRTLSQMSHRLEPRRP

[20] = target: Rap guanine nucleotide exchange factor 4 (Homo sapiens) (UniProt Q8WZA2); test: Confirmatory qHTS for antagonist of cAMP-regulated guanine nucleotide exchange factor 4 (EPAC2) (AID 1645885); also: % is scaled to controls: 0 for no effect and ±100 for the full control effect; nearly all actives have a fitted effect of over 25% in size
[21] = target: Rap guanine nucleotide exchange factor 3 (Homo sapiens) (UniProt O95398); test: Counterscreen qHTS for agonist of cAMP-regulated guanine nucleotide exchange factor 3 (EPAC1) (AID 1645889); also: % of control where 0% means no effect; nearly all actives have a fitted effect of over 40% in size
Method in brief: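 Rap1B–BODIPY-GDP (250 nM) with 50 uM GDP; compounds pin-transferred to 9.74 nM–152 uM final (activator) or from 7.32 nM upwards (inhibitor). Fluorescence Ex/Em 480/540 nm read at 5 and 30 min, then after adding cAMP or buffer, at room temperature.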

[22] = target: Nuclear receptor subfamily 1 group I member 2 (Rattus norvegicus) (UniProt Q9R1A7); test: qHTS assay for small molecule activators of the rat pregnane X receptor (rPXR) signaling pathway (AID 651751; call rule not given here; also: 0% is about no effect); conditions: rPXR reporter cells, luciferase (One-Glo), 24 h
Sequence of Nuclear receptor subfamily 1 group I member 2 (Rattus norvegicus) (Q9R1A7 whole entry, looked up): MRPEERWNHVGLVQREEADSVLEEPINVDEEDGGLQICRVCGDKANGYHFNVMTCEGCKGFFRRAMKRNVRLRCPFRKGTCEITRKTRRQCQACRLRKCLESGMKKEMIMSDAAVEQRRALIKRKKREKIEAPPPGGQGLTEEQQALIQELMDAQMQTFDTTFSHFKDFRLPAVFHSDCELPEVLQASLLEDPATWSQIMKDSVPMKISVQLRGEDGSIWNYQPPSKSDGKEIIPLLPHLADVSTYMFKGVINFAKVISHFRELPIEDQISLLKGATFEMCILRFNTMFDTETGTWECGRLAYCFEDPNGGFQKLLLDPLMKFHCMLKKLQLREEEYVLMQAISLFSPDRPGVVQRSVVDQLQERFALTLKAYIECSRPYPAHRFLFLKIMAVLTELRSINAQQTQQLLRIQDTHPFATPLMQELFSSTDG

[23] = qHTS assay for small molecule activators of the human pregnane X receptor (PXR) signaling pathway (AID 720659; call rule not given here; also: 0% is about no effect)

CCCOC(=O)c1ccccc1C(=O)OCCC
inactive: max response [1] -20.7% and -19.5% | activity change % (negative = inhibition) [2] 0.697% and -6.62% | Potency [3] | Potency [4] | activation [5] -4.2% and 2.37% | activation [6] -0.812% and -1.55% | Potency [7] | outcome [8] | Potency [9] | activation [10] -1.57% and -0.202% | max response [11] -3.23% and -0.333% | Potency [12] | outcome [13] | Potency [14] | max response [15] 2.53% and -0.566% | Potency [16] | Potency [17] | Potency [18] | activation [19] -6.75% [at 17.1 µM, percent relative to cAMP agonist control] | activity change, negative = inhibition [20] -25.7% [at 12.7 µM] | activation [21] 23.9% [at 30.8 µM] | max response [22] 4.44% and -1.18% | outcome [23]
